The nature of assay [1]: BSK_3C_Proliferation: Cell Proliferation Assessment in the BioMAP Diversity Plus: 3C Assay (AID 2283006).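 For AC50: potency may reflect either rise or fall in cell number versus DMSO.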 The following applies: primary human endothelial cells (HUVEC). In a few lines: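 Proliferation as total protein: sulforhodamine B (0.1%) stain of TCA-fixed subconfluent human umbilical vein endothelial cells, absorbance 560 nm, 48 h after dosing. Activity fitted in both directions against DMSO baseline.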

Assay [2] can be described thus: BSK_LPS_SRB: Viability Assessment in the BioMAP Diversity Plus: LPS Assay (AID 2283079).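 Note: total protein by sulforhodamine B absorbance as a cytotoxicity measure; measured one day after compound addition; fitted in both directions against DMSO so loss or gain of signal counts.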 The conditions noted are these: primary human HUVEC with PBMC. In a few lines: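 Co-culture of human umbilical vein endothelial cells and PBMC, read 24 h after dosing. Total protein by 0.1% SRB staining after 10% TCA fixation, absorbance at 560 nm; bidirectional fit against DMSO.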

Read-out in assay [3]: Tumor necrosis factor (Homo sapiens) (UniProt P01375)
The assay can be described thus: BSK_LPS_TNFa: BioMAP Diversity Plus: LPS Assay for Tumour Necrosis Factor alpha (TNFa) Biomarker Activity (AID 2283085). The following applies: primary human HUVEC with PBMC; actives raise or lower the signal. In a few lines: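 TNFa was quantified by ELISA in LPS-activated co-cultures of human endothelial cells and PBMC, 24 h post-dosing. Both increases and decreases versus DMSO were fitted.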

Read-out in assay [4]: Vascular cell adhesion molecule 1 (VCAM1), VCAM1 (gene 7412)
The assay can be described thus: BSK_LPS_VCAM1: BioMAP Diversity Plus: LPS Assay for Vascular cell adhesion molecule 1 (VCAM1) Biomarker Activity (AID 2283086). The following applies: primary human HUVEC with PBMC; actives raise or lower the signal. The procedure, abridged:
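VCAM-1 quantified by ELISA in an LPS-activated co-culture of human endothelial cells and peripheral blood mononuclear cells, read 24 h post-treatment. Fitted in both directions versus DMSO; parallel SRB staining flags overt cytotoxicity.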

Read-out in assay [5]: Monocyte Chemoattractant Protein-1 (MCP1), CCL2 (gene 6347)
The assay can be described thus: BSK_SAg_MCP1: BioMAP Diversity Plus: SAg Assay for Monocyte Chemoattractant Protein-1 (MCP1) Biomarker Activity (AID 2283090). The following applies: primary human HUVEC with PBMC; actives raise or lower the signal. The procedure, abridged: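 Values derive from bidirectional fitting of ELISA-measured MCP1 against DMSO controls. Readings were taken 24 h after dosing human vascular endothelial cells co-cultured with peripheral blood mononuclear cells under superantigen stimulation.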

Read-out in assay [6]: E-selectin (Homo sapiens) (UniProt P16581)
The assay can be described thus: BSK_SAg_Eselectin: BioMAP Diversity Plus: SAg Assay for Eselectin Biomarker Activity (AID 2283091). The conditions noted are these: primary human HUVEC with PBMC; actives raise or lower the signal. In a few lines: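 Human umbilical vein endothelial cells co-cultured with peripheral blood mononuclear cells, SAg system. E-selectin is measured by ELISA 24 h after dosing and fitted bidirectionally against DMSO. Cytotoxicity is checked by SRB staining of parallel cultures.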

Read-out in assay [7]: Monokine induced gamma interferon (MIG), CXCL9 (gene 4283)
Description: BSK_SAg_MIG: BioMAP Diversity Plus: SAg Assay for Monokine induced gamma interferon (MIG) Biomarker Activity (AID 2283092). The conditions noted are these: primary human HUVEC with PBMC; actives raise or lower the signal. The procedure, abridged: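 Measures CXCL9 protein by ELISA in a human vascular primary-cell co-culture (umbilical vein endothelium with PBMC) 24 h after chemical addition. Activity is scored up or down from the DMSO control.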

Read-out in assay [8]: Interleukin-8 (IL8), CXCL8 (gene 3576)
The assay can be described thus: BSK_SAg_IL8: BioMAP Diversity Plus: SAg Assay for Interleukin-8 (IL8) Biomarker Activity (AID 2283094). The conditions noted are these: primary human HUVEC with PBMC; actives raise or lower the signal. The procedure, abridged:
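ELISA readout of IL-8 from a superantigen-activated endothelial/PBMC primary human co-culture, taken 24 h post-dosing and fitted in both directions against DMSO; parallel SRB total-protein staining flags overt cytotoxicity.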

Assay [9] can be described thus: BSK_SAg_Proliferation: Cell Proliferation Assessment in the BioMAP Diversity Plus: SAg Assay (AID 2283095).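 Note: relative cell number as total protein by SRB absorbance in sub-confluent culture.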 The conditions noted are these: primary human HUVEC with PBMC. The procedure, abridged: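 Relative cell number in the endothelial cell/PBMC co-culture was quantified at 96 h by SRB staining (0.1% SRB, 10% TCA fixation, read at 560 nm). Curves were fitted in both directions relative to DMSO baseline.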

Assay [10] is described as follows: BSK_SAg_SRB: Viability Assessment in the BioMAP Diversity Plus: SAg Assay (AID 2283096).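 Note: cells read one day after compound addition; hits may be either gain or loss of signal compared with DMSO.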 The following applies: primary human HUVEC with PBMC. The procedure, abridged:
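This overt-cytotoxicity endpoint quantifies protein in human endothelial/PBMC co-cultures at 24 h using SRB absorbance (560 nm) after trichloroacetic acid fixation. Values reflect signal change from the DMSO negative control, fitted bidirectionally.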

Read-out in assay [11]: Interferon-inducible T-cell alpha chemoattractant (ITAC), CXCL11 (gene 6373)
Description: BSK_hDFCGF_ITAC: BioMAP Diversity Plus: hDFCGF Assay for Interferon-inducible T-cell alpha chemoattractant (ITAC) Biomarker Activity (AID 2284251). The conditions noted are these: primary human foreskin fibroblasts. The procedure, abridged: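 Chemical dosing of primary human foreskin fibroblast cultures preceded ELISA measurement of I-TAC at 24 h. Response was analysed in the positive direction using DMSO as baseline, while parallel SRB staining measured cytotoxicity.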

Read-out in assay [12]: Intercellular Adhesion Molecule 1 (ICAM1), ICAM1 (gene 3383)
Description: BSK_BE3C_ICAM1: BioMAP Diversity Plus: BE3C Assay for Intercellular Adhesion Molecule 1 (ICAM1) Biomarker Activity (AID 2284278).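 Note: cell-surface ICAM-1 protein level quantified by ELISA.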 The following applies: primary human bronchial epithelial cells. In a few lines: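 ICAM-1 quantified by ELISA and fitted against DMSO baseline, 24 h post-dosing in BE3C cultures of primary human lung bronchial epithelial cells. Cytotoxicity checked in parallel cultures by total protein SRB staining.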

Read-out in assay [13]: Epidermal growth factor receptor (EGFR), EGFR (gene 1956)
The assay can be described thus: BSK_BE3C_EGFR: BioMAP Diversity Plus: BE3C Assay for Epidermal growth factor receptor (EGFR) Biomarker Activity (AID 2284281). The following applies: primary human bronchial epithelial cells. The procedure, abridged: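 Measured 24 h after dosing in primary human bronchial epithelial cultures, EGFR was read by ELISA; gain of signal over DMSO control defined activity.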

Read-out in assay [14]: KRT18 (gene 3875)
Description: BSK_BE3C_Keratin818: BioMAP Diversity Plus: BE3C Assay for Keratin 818 Biomarker Activity (AID 2284282). The conditions noted are these: primary human bronchial epithelial cells. In a few lines: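 ELISA readout of Keratin 8/18 in human primary bronchial epithelial cultures after 24 h chemical exposure, DMSO baseline. Parallel SRB staining (0.1%, TCA-fixed, 560 nm) served as cytotoxicity check.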

Read-out in assay [15]: Matrix Metallopeptidase 9 (MMP9), MMP9 (gene 4318)
The assay can be described thus: BSK_BE3C_MMP9: BioMAP Diversity Plus: BE3C Assay for Matrix Metallopeptidase 9 (MMP9) Biomarker Activity (AID 2284283). The conditions noted are these: primary human bronchial epithelial cells. In a few lines: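 Human primary bronchial epithelial cells exposed 24 h to compound. MMP9 quantified by ELISA. SRB total-protein staining of parallel cultures assesses cytotoxicity. Positive-direction fit relative to DMSO.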

Read-out in assay [16]: TIMP metallopeptidase inhibitor 2 (TIMP2), TIMP2 (gene 7077)
Description: BSK_hDFCGF_TIMP2: BioMAP Diversity Plus: hDFCGF Assay for TIMP metallopeptidase inhibitor 2 (TIMP2) Biomarker Activity (AID 2284289). The following applies: primary human foreskin fibroblasts. The procedure, abridged: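 Primary human foreskin fibroblasts in the hDFCGF system, dosed for 24 h; TIMP-2 level measured by ELISA, fitted in the positive direction against DMSO; cytotoxicity checked in parallel by sulforhodamine B total protein staining.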

Read-out in assay [17]: Thrombomodulin, THBD (gene 7056)
The assay can be described thus: BSK_LPS_Thrombomodulin: BioMAP Diversity Plus: LPS Assay for Thrombomodulin Biomarker Activity (AID 2284296). The conditions noted are these: primary human HUVEC with PBMC. The procedure, abridged: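 Thrombomodulin on the surface of LPS-activated endothelial/PBMC co-cultures was quantified by ELISA at 24 hours post-dosing, with DMSO as baseline. Parallel SRB total-protein staining flagged overt cytotoxicity.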

Assay [18] can be described thus: ATG_XTT_Cytotoxicity: Cytotoxicity Assessment in the Attagene TRANS-FACTORIAL HepG2 Assay (AID 2283584; active = hit-call score of the fitted dose curve at least 0.9, where 1 is the maximum). The procedure, abridged: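 HepG2 cells transiently transfected with GAL4-UAS multiple reporter units, dosed 24 h; cytotoxicity read by XTT as loss of signal versus DMSO baseline.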
The target in assay [19] is X-box-binding protein 1 (Homo sapiens) (UniProt P17861). The assay can be described thus: ATG_Xbp1_CIS: Attagene CIS-FACTORIAL HepG2 Assay for human X-box Binding Protein 1 (XBP1) (AID 2282972). The following applies: HepG2 XBP1 cis-element reporter, Attagene multiplex; actives raise or lower the signal. In a few lines:
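Read-out: fluorescent reporter mRNA fragments resolved by capillary electrophoresis after RT-PCR. Human HepG2 liver cells carried transfected cis-promoter reporter units and were exposed to chemicals for 24 hours. Gain or loss of signal fitted relative to DMSO baseline.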

The target in assay [20] is mouse Estrogen Receptor alpha (Era), Esr1 (gene 13982) (UniProt P19785). The assay can be described thus: NVS_NR_mERa: NovaScreen (NVS) Nuclear Receptor Binding Assay for mouse Estrogen Receptor alpha (Era) (AID 2283378; active = hit-call score of the fitted dose curve at least 0.9, where 1 is the maximum;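 note: hit means loss of bound radioligand signal relative to DMSO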). The procedure, abridged:
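Cell-free radioligand competitive displacement binding, read by filter-based scintillation counting 18 h after dosing. Primary screen run in duplicate at 25 uM, actives retested in concentration series; loss of signal versus DMSO.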

Values joined by “and” are separate entries in the source; they are usually repeats but may differ in a detail not shown here. Identical values can stand only once. Records with an inconclusive call do not appear. A structure can be active in one record and inactive in another. Active and inactive are the calls of the source. Rule for the calls, unless noted: active = hit-call score of the fitted dose curve at least 0.9, where 1 is the maximum; inactive = score below 0.9.

Sequence of X-box-binding protein 1 (Homo sapiens) (P17861 whole entry, looked up, the tested form may be a part): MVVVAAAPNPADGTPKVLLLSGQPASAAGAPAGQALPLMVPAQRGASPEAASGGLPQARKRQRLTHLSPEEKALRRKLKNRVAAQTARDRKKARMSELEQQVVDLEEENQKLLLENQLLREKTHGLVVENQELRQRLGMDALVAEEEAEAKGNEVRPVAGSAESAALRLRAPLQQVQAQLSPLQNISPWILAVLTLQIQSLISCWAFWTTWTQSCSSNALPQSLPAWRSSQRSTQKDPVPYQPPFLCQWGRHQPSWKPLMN
Sequence of E-selectin (Homo sapiens) (P16581 whole entry, looked up): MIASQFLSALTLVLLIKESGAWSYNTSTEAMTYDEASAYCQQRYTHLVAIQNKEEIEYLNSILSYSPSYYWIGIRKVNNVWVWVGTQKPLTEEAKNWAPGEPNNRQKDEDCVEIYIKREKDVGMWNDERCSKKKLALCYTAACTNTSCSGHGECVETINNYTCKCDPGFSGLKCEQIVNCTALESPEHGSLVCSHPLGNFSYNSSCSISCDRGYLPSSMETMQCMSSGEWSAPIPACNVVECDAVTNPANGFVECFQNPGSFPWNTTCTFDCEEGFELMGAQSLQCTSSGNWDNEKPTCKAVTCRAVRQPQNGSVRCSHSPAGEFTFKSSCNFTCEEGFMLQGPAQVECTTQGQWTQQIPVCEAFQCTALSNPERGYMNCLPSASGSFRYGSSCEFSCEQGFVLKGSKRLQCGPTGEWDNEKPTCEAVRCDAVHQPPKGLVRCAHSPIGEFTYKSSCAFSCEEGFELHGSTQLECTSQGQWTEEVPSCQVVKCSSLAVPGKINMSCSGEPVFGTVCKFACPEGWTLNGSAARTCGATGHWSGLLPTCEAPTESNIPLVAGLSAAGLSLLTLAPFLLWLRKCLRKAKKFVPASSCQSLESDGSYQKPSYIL
Sequence of Tumor necrosis factor (Homo sapiens) (P01375 whole entry, looked up): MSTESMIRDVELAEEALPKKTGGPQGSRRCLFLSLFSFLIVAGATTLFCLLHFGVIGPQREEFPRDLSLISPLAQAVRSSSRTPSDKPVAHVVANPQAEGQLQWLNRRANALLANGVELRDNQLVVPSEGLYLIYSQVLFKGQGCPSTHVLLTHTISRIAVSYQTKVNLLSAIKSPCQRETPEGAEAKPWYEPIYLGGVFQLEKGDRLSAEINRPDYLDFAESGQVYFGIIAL
Sequence of mouse Estrogen Receptor alpha (Era), Esr1 (gene 13982) (P19785 whole entry, looked up): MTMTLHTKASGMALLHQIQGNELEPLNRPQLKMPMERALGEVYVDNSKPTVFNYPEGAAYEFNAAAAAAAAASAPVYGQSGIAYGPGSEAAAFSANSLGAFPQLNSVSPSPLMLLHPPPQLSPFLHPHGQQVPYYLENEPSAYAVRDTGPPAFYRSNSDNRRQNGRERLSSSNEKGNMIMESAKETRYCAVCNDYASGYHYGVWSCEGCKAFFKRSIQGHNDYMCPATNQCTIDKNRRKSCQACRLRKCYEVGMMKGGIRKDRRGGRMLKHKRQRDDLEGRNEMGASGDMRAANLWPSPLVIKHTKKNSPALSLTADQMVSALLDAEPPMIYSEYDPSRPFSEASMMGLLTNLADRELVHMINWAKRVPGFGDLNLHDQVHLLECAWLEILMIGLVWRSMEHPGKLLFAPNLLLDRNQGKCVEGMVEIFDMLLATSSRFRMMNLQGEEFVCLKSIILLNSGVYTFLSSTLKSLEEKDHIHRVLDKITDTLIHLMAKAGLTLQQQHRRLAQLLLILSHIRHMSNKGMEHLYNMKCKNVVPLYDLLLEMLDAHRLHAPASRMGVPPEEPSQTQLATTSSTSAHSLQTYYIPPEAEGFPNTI

As to `CCC[Si](OC(C)=O)(OC(C)=O)OC(C)=O`, the outcome in assay [1], in assay [2], in assay [3], in [4], in assay [5] and in assay [6] was inactive. Also, the result in assay [7], in assay [8], in assay [9], in [10], in [11] and in [12] was inactive. Further, the outcome in assay [13], in assay [14], in assay [15], in [16] and in [17] was inactive.
One may read the AC50 as the concentration at which the activity in the assay is half-maximal. Turning to `COc1cc(CNC(=O)CCCC/C=C/C(C)C)ccc1O`, the half-maximal activity concentration (AC50) in assay [1] is 8.93 µM (active) and 9.17 µM (active); in [11], 8.32 µM (active) and 8.05 µM (active); in [16], 27.7 µM (active). In addition, the outcome in [2], in assay [3], in assay [4], in assay [5], in assay [6] and in assay [7] was inactive. The outcome in assay [8], in [9], in assay [10], in assay [12], in assay [13] and in assay [14] was inactive. The result in [15], in assay [16] and in assay [17] was inactive.
`CN(C)N=Nc1ccccc1`: the molecule was classed as inactive in [18].
Take `CCO[Si](CCCN)(OCC)OCC`: in assay [19], the molecule was classed as inactive.
`CCCc1c(OCCCCc2nn[nH]n2)ccc(C(C)=O)c1O`: the outcome in [19] and in assay [18] was inactive.
Take `O=C(C1CCCCC1)N1CC(=O)N2CCc3ccccc3C2C1` (centres undefined): in [19], the molecule was classed as inactive.
Take `CCCCCCCCCCCCSC#N`: the AC50 in assay [20] was 6.16 µM (active).
For `CC[N+](CC)(CC(=O)Nc1c(C)cccc1C)Cc1ccccc1`, the outcome in assay [19], in assay [2], in assay [3], in assay [4], in [5] and in [6] was inactive. Besides, the outcome in [7], in assay [8], in [9], in assay [10] and in assay [18] was inactive.
With `CCCCC(CC)COC(=O)C=Cc1ccc(OC)cc1` (centres undefined), the AC50 was 32.7 µM (active) and 27.1 µM (active) in assay [1]; 32.1 µM (active) and 36.7 µM (active) in [2]; 31.7 µM (active) and 32.3 µM (active) in assay [5]; 25.9 µM (active) and 18.8 µM (active) in [6]; 23.5 µM (active) and 36.7 µM (active) in assay [8]; 34.9 µM (active) and 37.8 µM (active) in [9]. Moreover, the AC50 is 31 µM (active) and 35.2 µM (active) in assay [10]; 3.97 µM (active) and 6.38 µM (active) in assay [16]; 10.6 µM (active) and 20 µM (active) in assay [17]. In addition, the outcome in assay [3], in assay [4], in [7], in assay [11], in [12] and in assay [13] was inactive. Also, the outcome in [14] and in assay [15] was inactive.

The values above are taken from PubChem BioAssay (EPA / NIEHS).
